“And” between values parts separate entries of the source, which are not always exact repeats. Equal values may be shown once. Inconclusive results are not listed. A call without a number means that no potency is given here. The source holds several records for some structures; these can differ, active in one and inactive in another. The source made the active and inactive calls. Calls come from the whole dose curve; as a rule, active = well fitted curve in the direction sought with a large enough effect; inconclusive = small, poorly fitted or top-dose-only effect, or another doubt; inactive = no such curve, though single readings can be large; an effect the other way counts as inactive or inconclusive.
Assays:
[1] = molecular target: Glutathione peroxidase 1 (Homo sapiens) (UniProt P07203); test: Primary qHTS Assay for Inhibitors of Recombinant Selenoprotein Glutathione Peroxidase 1 (GPX1) (AID 1845191); note: nearly all actives have a fitted effect of over 65% in size
Sequence of Glutathione peroxidase 1 (Homo sapiens) (P07203 whole entry, looked up): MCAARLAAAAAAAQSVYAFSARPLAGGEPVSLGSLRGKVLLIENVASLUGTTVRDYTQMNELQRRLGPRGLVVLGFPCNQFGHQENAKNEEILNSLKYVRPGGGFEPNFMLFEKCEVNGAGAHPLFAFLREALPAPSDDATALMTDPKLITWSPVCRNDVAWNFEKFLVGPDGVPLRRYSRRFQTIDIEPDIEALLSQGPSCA
How it was run: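 GR-coupled readout: NADPH consumption tracked by fluorescence, ex 340/em 450 nm, at t=0 and after 15 min at RT. Final mix 10 nM GPX1, 1 mM GSH, 0.5 mM CHP, 0.5 mM NADPH, 100 nM GR, 0.01% BSA, following 30 min enzyme–compound preincubation.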

[2] = molecular target: Phospholipid hydroperoxide glutathione peroxidase GPX4 (Homo sapiens) (UniProt P36969); test: Primary qHTS Assay for Inhibitors of Recombinant Selenoprotein Glutathione Peroxidase 4 (GPX4) (AID 1845192); note: nearly all actives have a fitted effect of over 65% in size; note: potency is the fitted concentration of half-maximal effect; for activity change, negative = inhibition: series mostly up to about 50 µM
Sequence of Phospholipid hydroperoxide glutathione peroxidase GPX4 (Homo sapiens) (P36969 whole entry, looked up): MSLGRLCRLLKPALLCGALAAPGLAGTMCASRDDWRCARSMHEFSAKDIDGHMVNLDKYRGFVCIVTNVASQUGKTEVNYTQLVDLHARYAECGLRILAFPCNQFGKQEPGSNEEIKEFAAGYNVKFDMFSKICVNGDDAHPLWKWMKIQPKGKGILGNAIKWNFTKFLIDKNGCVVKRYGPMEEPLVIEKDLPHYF
How it was run: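 Steps: GPX4 plus compound, 30 min RT; add GR/GSH/NADPH master mix; start with cumene hydroperoxide; read 340/450 nm fluorescence at 0 and 15 min. Finals were 200 nM GPX4, 1 mM GSH, 0.5 mM CHP, 0.5 mM NADPH, 100 nM GR.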

[3] = molecular target: Luciferin 4-monooxygenase (Photinus pyralis) (UniProt P08659); test: Primary firefly luciferase (FLuc) qHTS assay for identification of artifact compounds. (AID 1845220); note: nearly all actives have a fitted effect of over 60% in size; for activity change, negative = inhibition: series mostly up to about 54 µM
How it was run: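 D-luciferin and ATP (10 uM each, final) in Tris acetate buffer pH 7.6 were incubated with compounds for 15 min at room temperature. The reaction was started with 10 nM Photinus pyralis luciferase and luminescence read after 5 min. Percent inhibition was fitted to a 4-parameter Hill equation.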

[4] = Primary fluorescence-based thiol-reactive (MSTI) qHTS assay for identification of artifact compounds. (AID 1845221); note: nearly all actives have a fitted effect of over 65% in size; note: potency is the fitted concentration of half-maximal effect;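 for activity change, negative = thiol reactive: series mostly up to about 54 µM; thiol-reactive compounds lower the probe fluorescence signal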
How it was run: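 Reactivity toward the thiol probe MSTI (4 uM) is scored by fluorescence at Ex/Em 525/598 nm after 1 h at room temperature. Acetyl-MSTI and MSTI define the activity scale.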

[5] = test system: Nanoluciferase (engineered Oplophorus gracilirostris luciferase); test: Primary Nanoluciferase (NLuc) qHTS assay for identification of artifact compounds. (AID 1845222); note: series mostly up to about 54 µM
How it was run: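 Diluted conditioned medium from NLuc-expressing S16 cells treated with compounds for 15 min at room temperature, then Nano-Glo substrate added; luminescence read after 5 min. Percent inhibition versus no-enzyme and DMSO controls fitted to 4-parameter Hill equation.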

[6] = Primary redox qHTS assay for identification of artifact compounds. (AID 1845223)
How it was run: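 Redox-cycling detection via DTT (250 uM final) oxidation coupled to Amplex Red (25 uM)/HRP (250 mU/mL) in HBSS. 15 min preincubation plus 30 min after DTT, room temperature. Ex/Em 525/598 nm; 4-parameter Hill fit against DMSO and 10 uM DA3003.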

| Compound | Potency [1] | Potency [2] | Potency [3] | Potency [4] | Potency [5] | Potency [6] | activity change, negative = inhibition [3] | activity change, negative = thiol reactive [4] | activity, negative = inhibition [5] | redox activity (% of DA3003) [6] | outcome [3] |
| --- | --- | --- | --- | --- | --- | --- | --- | --- | --- | --- | --- |
| Nc1ncnc2c1c(COc1cccc(Cl)c1)nn2C1CCOCC1 | inactive | inactive | inactive | inactive | inactive | inactive |  |  |  |  |  |
| CC(=O)O[C@H]1C[C@@H](O)C(C)(C)C2C[C@@H](OC(C)=O)[C@]3(C)C(CC[C@@]4(C)[C@H](c5ccoc5)OC(=O)[C@H]5O[C@]543)[C@]21C (stereo partly specified) | inactive | inactive | inactive | inactive | inactive | inactive |  |  |  |  |  |
| COc1ccccc1CN[C@H]1CCCN[C@H]1c1ccccc1 | inactive | inactive | inactive | inactive | inactive | inactive |  |  |  |  |  |
| CC1(C(=O)O)CCCC2(C)C3CCC4CC3(CCC12)CC4(O)CO (stereo unspecified) | inactive | inactive | inactive | inactive | inactive | inactive |  |  |  |  |  |
| C=C1C(O)CC2C(C(=O)O)=COC(OC3OC(CO)C(O)C(O)C3OC(=O)/C=C\c3ccc(O)cc3)C12 (stereo unspecified) | inactive | inactive | inactive | 4.62 µM (active) | inactive | inactive |  |  |  |  |  |
| Cc1cc(-n2c(=O)[nH]c(=O)n(C)c2=O)ccc1Oc1ccc(SC(F)(F)F)cc1 | inactive | inactive and 15.8 µM (active) | inactive | inactive | inactive | inactive |  |  |  |  |  |
| CC(CCO)CCC1C2(C)CCCC(C)(C)C2CC[C@@]1(C)O (stereo partly specified) | inactive | inactive | inactive | inactive | inactive | inactive |  |  |  |  |  |
| Fc1cccc(CN(C2=NCCN2)c2c(Cl)cccc2Cl)c1 | inactive | inactive | inactive | inactive | inactive | inactive |  |  |  |  |  |
| COC(=O)C[C@H]1C(C)(C)[C@H](OC(=O)C(C)C)C2CC3=C4CC(=O)O[C@@H](c5ccoc5)[C@]4(C)CCC3[C@@]1(C)C2=O (stereo partly specified) | inactive | inactive | inactive | inactive | inactive | inactive |  |  |  |  |  |
| COC(=O)C1=COC(OC2OC(CO)C(O)C(O)C2O)C2C(COC(=O)/C=C/c3ccc(O)cc3)C(O)C(O)C12 (stereo unspecified) | inactive | inactive | inactive | 5.82 µM (active) | inactive | inactive |  |  |  |  |  |
| C=C(C)[C@@H]1CC[C@]2(C(=O)O)CC[C@]3(C)C(CCC4[C@]5(C)C(CC[C@]43C)C(C)(C)[C@@H](O)[C@@H]5C(=O)O)C12 (stereo partly specified) | inactive | inactive | inactive | inactive | inactive | inactive |  |  |  |  |  |
| Cc1occc(=O)c1O[C@@H]1O[C@H](CO[C@@H]2OC[C@](O)(CO)[C@H]2O)[C@@H](O)[C@H](O)[C@H]1O | inactive | inactive | inactive | inactive | inactive | inactive |  |  |  |  |  |
| Cc1nnc(-c2ccc3occ(-c4ccc(S(C)=O)cc4)c3c2)o1 (stereo unspecified) | inactive | inactive | inactive | inactive | inactive | inactive |  |  |  |  |  |
| CC1(C)CC[C@]2(C(=O)O[C@@H]3O[C@H](CO)[C@@H](O)[C@H](O)[C@H]3O)CC[C@]3(C)C(=CCC4[C@@]5(C)C[C@@H](O)[C@H](O)[C@@](C)(CO)C5[C@H](O)C[C@]43C)C2[C@@H]1O (stereo partly specified) | inactive | inactive | inactive | 3.16 µM (active) | inactive | inactive |  |  |  |  |  |
| C=C(C)[C@@]1(O)C[C@@]2(C)C(=CC1=O)CC[C@@H](O)[C@@H]2C | inactive | inactive | inactive | inactive | inactive | inactive |  |  |  |  |  |
| CC(=O)OCC1OC(OC2COC(OC3COC(OC4C(OC5C(CO)OC(OC6CCC7(C)C(CCC8(C)C7CC=C7C9CC(C)(C)CCC9(C(=O)OC9OC(CO)C(O)C(O)C9OC9OCC(OC%10OCC(O)(CO)C%10O)C(O)C9O)C(O)CC78C)C6(C)C)C(O)C5O)OCC(O)C4O)C(O)C3O)C(O)C2O)C(OC(=O)/C=C/c2ccccc2)C(O)C1OC(C)=O (stereo unspecified) | inactive | inactive |  |  |  |  | 4.52% [at 6.45 µM] (inactive) | 153% [at 6.41 µM] (inactive) | 4.35% [at 6.45 µM] (inactive) | -4.05% [at 6.41 µM] (inactive) |  |
| CC(C)CC(=O)O[C@@H]1O[C@H](CO)[C@@H](O[C@H]2O[C@H](C)[C@@H](N[C@H]3C=C(CO)[C@@H](O[C@H]4O[C@H](CO)[C@@H](O[C@H]5O[C@H](CO)[C@@H](O[C@H]6O[C@H](CO)[C@@H](O)[C@H](O)[C@H]6O)[C@H](O)[C@H]5O)[C@H](O)[C@H]4O)[C@H](O)[C@H]3O)[C@H](O)[C@H]2O)[C@H](O)[C@H]1O | inactive | inactive |  |  |  |  |  | 7.36% [at 11.5 µM] (inactive) | 0.158% [at 11.6 µM] (inactive) | 4.39% [at 11.5 µM] (inactive) | inactive [at 11.6 µM] |
| C=C1CC2C3(C)C=CC(=O)OC(C)(C)C3CC(OC(C)=O)C2(C)C2C(=O)OC(C)C(=O)C12C (stereo unspecified) | inactive | inactive | inactive | inactive | inactive | inactive |  |  |  |  |  |
| CC(=O)OC(C)(C)/C=C/C(=O)[C@](C)(O)C1[C@H](O)C[C@@]2(C)[C@@H]3CC=C4[C@@H](C[C@H](O[C@@H]5O[C@H](CO)[C@@H](O)[C@H](O)[C@H]5O)C(=O)C4(C)C)[C@]3(C)C(=O)C[C@]12C (stereo partly specified) | inactive | inactive | inactive | inactive | inactive | inactive |  |  |  |  |  |
| O=C(O)c1ccnc2cc(C(OCC3CCC(F)(F)CC3)c3ccccc3Cl)[nH]c12 (stereo unspecified) | inactive | inactive | inactive | inactive | inactive | inactive |  |  |  |  |  |
| CC(C)[C@@](O)(c1ccc2cc(OC(F)F)c(OC(F)F)cc2c1)c1cn[nH]n1 | inactive | inactive | inactive | inactive | inactive | inactive |  |  |  |  |  |

Reference: PubChem BioAssay (NCATS)
